Test results from ChEMBL document CHEMBL1961873, “Compounds: GSK PKIS; Assays: Nanosyn kinase panel” (2012).

How the values were obtained:
[1] = target: 5'-AMP-activated protein kinase catalytic subunit alpha-2 (Homo sapiens) (UniProt P54646); conditions: at 1 µM
[2] = target: T1, NUAK family SNF1-like kinase 1 (Homo sapiens) (UniProt O60285); conditions: at 0.1 µM
T1 sequence (whole entry): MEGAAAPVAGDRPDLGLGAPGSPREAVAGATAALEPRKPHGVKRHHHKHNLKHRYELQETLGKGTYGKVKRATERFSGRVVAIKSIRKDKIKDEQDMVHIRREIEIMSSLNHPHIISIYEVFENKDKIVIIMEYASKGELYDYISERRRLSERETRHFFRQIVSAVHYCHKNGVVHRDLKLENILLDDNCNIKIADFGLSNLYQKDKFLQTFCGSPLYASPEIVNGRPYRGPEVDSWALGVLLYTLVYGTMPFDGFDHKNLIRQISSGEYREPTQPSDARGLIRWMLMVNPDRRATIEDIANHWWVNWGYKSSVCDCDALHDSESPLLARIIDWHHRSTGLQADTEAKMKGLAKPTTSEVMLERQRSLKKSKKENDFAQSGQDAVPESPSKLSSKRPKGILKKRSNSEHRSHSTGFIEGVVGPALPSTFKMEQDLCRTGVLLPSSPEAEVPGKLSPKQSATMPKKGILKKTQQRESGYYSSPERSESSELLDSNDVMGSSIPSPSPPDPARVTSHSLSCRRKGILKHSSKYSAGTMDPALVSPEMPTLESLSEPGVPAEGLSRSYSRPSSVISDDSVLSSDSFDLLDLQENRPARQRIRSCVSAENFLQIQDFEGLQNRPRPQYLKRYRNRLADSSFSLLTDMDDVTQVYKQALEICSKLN

[3] = target: T1, NUAK family SNF1-like kinase 1 (Homo sapiens); conditions: at 1 µM
[4] = target: T2, Serine/threonine-protein kinase BRSK1 (Homo sapiens) (UniProt Q8TDC3); conditions: at 0.1 µM
T2 sequence (whole entry): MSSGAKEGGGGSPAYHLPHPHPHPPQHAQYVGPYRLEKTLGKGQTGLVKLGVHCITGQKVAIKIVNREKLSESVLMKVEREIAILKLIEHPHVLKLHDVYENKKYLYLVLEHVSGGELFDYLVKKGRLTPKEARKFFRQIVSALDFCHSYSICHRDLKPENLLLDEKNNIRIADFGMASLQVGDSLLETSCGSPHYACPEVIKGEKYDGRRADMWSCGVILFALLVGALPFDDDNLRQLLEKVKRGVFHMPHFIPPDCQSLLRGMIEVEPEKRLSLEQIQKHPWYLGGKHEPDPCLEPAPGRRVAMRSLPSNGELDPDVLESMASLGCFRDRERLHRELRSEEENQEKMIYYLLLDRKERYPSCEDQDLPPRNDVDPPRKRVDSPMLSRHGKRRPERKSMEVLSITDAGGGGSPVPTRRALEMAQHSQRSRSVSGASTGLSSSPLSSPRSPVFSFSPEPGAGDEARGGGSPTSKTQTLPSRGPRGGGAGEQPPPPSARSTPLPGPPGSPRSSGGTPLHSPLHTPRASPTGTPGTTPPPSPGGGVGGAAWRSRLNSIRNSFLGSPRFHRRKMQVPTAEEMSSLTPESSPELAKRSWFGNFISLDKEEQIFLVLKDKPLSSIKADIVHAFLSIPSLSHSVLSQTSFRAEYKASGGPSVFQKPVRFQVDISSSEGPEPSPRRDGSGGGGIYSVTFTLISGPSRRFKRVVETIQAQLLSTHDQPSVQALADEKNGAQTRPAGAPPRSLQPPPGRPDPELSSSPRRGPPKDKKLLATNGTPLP

[5] = target: T2, Serine/threonine-protein kinase BRSK1 (Homo sapiens); conditions: at 1 µM
[6] = target: T3, Serine/threonine-protein kinase BRSK2 (Homo sapiens) (UniProt Q8IWQ3); conditions: at 0.1 µM
T3 sequence (whole entry): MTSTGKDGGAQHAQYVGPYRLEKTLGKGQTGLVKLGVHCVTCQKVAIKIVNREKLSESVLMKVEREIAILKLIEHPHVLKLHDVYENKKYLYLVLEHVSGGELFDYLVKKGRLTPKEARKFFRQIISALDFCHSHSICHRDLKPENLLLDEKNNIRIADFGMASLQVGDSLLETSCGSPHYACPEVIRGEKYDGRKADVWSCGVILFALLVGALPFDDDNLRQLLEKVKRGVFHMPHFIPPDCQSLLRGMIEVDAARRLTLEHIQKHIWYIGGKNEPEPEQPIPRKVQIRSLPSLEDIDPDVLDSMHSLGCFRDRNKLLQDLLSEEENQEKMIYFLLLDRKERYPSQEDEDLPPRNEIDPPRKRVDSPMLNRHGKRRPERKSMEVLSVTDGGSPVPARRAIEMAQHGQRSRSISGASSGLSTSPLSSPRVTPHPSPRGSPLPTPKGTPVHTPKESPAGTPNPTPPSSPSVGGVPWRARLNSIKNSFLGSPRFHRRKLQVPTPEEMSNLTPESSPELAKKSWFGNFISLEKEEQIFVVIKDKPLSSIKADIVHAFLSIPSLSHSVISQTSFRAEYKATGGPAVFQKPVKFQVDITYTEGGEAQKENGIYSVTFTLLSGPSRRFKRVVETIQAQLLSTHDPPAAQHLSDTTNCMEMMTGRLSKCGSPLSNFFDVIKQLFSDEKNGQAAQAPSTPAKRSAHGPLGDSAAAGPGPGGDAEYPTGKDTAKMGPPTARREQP

[7] = target: T3, Serine/threonine-protein kinase BRSK2 (Homo sapiens); conditions: at 1 µM
[8] = target: Calcium/calmodulin-dependent protein kinase type 1D (Homo sapiens) (UniProt Q8IU85); conditions: at 0.1 µM
[9] = target: Calcium/calmodulin-dependent protein kinase type 1D (Homo sapiens) (UniProt Q8IU85); conditions: at 1 µM
[10] = target: Calcium/calmodulin-dependent protein kinase type II subunit alpha (Homo sapiens) (UniProt Q9UQM7); conditions: at 0.1 µM
[11] = target: Calcium/calmodulin-dependent protein kinase type II subunit alpha (Homo sapiens) (UniProt Q9UQM7); conditions: at 1 µM
[12] = target: Calcium/calmodulin-dependent protein kinase type II subunit delta (Homo sapiens) (UniProt Q13557); conditions: at 0.1 µM
[13] = target: Calcium/calmodulin-dependent protein kinase type II subunit delta (Homo sapiens) (UniProt Q13557); conditions: at 1 µM
[14] = target: T4, Calcium/calmodulin-dependent protein kinase type IV (Homo sapiens) (UniProt Q16566); conditions: at 0.1 µM
T4 sequence (whole entry): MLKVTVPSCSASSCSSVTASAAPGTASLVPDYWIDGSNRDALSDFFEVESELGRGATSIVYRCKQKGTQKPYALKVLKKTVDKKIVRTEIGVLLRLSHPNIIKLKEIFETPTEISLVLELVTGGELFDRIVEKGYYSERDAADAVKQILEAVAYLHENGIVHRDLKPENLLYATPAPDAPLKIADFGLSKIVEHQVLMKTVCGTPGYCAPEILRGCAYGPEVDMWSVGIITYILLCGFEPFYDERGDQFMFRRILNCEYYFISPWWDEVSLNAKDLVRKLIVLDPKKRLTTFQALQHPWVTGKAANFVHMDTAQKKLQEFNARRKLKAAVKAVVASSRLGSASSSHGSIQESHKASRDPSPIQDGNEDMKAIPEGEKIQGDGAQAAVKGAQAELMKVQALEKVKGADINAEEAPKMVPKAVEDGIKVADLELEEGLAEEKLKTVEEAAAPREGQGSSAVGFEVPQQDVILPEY

[15] = target: T4, Calcium/calmodulin-dependent protein kinase type IV (Homo sapiens); conditions: at 1 µM
[16] = target: T5, Serine/threonine-protein kinase Chk1 (Homo sapiens) (UniProt O14757); conditions: at 0.1 µM
T5 sequence (whole entry): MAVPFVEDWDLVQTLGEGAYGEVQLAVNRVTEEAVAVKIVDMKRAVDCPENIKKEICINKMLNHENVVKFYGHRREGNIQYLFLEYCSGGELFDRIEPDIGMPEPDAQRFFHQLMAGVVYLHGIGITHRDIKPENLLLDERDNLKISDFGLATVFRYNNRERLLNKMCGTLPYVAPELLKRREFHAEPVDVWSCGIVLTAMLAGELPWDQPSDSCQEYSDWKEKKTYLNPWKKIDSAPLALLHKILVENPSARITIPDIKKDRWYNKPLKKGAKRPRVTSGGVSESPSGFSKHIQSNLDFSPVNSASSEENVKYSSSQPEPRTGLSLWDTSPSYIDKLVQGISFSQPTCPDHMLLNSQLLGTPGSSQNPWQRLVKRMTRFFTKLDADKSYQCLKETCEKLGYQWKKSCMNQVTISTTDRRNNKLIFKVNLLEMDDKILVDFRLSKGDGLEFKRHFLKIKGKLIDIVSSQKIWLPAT

[17] = target: T5, Serine/threonine-protein kinase Chk1 (Homo sapiens); conditions: at 1 µM
[18] = target: Serine/threonine-protein kinase Chk2 (Homo sapiens) (UniProt O96017); conditions: at 0.1 µM
[19] = target: Serine/threonine-protein kinase Chk2 (Homo sapiens) (UniProt O96017); conditions: at 1 µM
[20] = target: Death-associated protein kinase 1 (Homo sapiens) (UniProt P53355); conditions: at 0.1 µM;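 further: reported figure is the mean inhibition of DAPK1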
Chain of Death-associated protein kinase 1 (Homo sapiens) (P53355 whole entry, looked up): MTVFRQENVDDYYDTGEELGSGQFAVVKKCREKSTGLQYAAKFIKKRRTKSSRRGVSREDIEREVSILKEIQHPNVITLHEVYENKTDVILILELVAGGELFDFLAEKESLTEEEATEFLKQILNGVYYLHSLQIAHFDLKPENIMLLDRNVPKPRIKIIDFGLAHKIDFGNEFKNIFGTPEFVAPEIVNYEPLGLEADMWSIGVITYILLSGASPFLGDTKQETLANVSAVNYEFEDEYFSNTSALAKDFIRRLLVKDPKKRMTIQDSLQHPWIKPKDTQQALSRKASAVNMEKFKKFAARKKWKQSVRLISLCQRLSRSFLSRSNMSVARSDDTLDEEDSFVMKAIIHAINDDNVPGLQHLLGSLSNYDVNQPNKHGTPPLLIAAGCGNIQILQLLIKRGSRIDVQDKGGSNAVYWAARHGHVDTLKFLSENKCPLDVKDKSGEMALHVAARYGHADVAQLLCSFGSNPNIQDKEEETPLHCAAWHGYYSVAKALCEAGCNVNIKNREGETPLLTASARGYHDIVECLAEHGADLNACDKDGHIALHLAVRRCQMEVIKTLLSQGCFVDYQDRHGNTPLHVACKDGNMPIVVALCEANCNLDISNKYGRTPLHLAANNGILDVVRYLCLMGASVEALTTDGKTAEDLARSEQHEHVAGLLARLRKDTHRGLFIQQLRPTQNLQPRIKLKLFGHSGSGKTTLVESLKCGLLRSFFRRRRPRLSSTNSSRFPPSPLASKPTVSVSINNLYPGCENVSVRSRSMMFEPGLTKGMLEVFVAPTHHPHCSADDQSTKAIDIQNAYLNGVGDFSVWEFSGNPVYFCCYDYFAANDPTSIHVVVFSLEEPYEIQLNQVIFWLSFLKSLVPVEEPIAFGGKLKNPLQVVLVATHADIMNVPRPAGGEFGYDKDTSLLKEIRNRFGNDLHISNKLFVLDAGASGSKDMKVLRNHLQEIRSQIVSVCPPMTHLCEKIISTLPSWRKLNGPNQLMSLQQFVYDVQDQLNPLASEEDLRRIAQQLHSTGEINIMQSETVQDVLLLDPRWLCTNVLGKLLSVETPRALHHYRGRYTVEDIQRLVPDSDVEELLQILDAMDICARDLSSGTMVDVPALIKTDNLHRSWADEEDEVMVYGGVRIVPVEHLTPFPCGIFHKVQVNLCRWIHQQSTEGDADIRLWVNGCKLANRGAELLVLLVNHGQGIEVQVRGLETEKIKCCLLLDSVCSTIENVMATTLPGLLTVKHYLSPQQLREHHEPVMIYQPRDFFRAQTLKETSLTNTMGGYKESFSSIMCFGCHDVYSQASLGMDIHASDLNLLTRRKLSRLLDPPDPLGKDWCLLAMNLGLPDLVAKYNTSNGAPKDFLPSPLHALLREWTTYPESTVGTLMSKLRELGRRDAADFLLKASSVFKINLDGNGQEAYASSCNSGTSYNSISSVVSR

Chain of Serine/threonine-protein kinase Chk2 (Homo sapiens) (O96017 whole entry): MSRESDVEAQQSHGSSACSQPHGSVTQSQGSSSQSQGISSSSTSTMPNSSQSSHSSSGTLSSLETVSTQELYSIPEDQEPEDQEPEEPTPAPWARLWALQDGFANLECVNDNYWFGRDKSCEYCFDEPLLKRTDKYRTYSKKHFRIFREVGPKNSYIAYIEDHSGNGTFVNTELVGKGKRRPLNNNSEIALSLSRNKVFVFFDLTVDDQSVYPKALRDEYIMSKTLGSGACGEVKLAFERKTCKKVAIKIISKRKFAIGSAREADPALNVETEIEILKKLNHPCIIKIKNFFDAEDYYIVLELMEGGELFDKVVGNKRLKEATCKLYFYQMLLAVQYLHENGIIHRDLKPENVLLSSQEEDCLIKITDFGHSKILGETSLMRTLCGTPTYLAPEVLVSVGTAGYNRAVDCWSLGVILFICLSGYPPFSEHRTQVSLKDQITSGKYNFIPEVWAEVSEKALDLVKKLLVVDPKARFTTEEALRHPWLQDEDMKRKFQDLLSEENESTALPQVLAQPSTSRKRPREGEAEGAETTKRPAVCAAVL
Chain of Calcium/calmodulin-dependent protein kinase type II subunit delta (Homo sapiens) (Q13557 whole entry): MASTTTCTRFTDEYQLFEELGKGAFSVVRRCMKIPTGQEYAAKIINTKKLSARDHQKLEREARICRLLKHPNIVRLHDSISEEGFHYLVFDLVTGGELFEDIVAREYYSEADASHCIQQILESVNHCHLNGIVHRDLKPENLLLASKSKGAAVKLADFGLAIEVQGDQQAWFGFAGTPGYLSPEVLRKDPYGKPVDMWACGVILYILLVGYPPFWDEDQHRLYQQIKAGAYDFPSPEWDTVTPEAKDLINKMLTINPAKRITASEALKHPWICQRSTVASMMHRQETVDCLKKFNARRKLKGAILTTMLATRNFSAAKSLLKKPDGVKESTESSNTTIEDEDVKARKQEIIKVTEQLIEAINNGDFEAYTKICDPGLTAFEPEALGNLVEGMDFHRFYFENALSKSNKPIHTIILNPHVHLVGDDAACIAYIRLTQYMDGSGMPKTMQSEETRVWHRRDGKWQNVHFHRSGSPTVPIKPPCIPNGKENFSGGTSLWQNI
Chain of Calcium/calmodulin-dependent protein kinase type 1D (Homo sapiens) (Q8IU85 whole entry, looked up): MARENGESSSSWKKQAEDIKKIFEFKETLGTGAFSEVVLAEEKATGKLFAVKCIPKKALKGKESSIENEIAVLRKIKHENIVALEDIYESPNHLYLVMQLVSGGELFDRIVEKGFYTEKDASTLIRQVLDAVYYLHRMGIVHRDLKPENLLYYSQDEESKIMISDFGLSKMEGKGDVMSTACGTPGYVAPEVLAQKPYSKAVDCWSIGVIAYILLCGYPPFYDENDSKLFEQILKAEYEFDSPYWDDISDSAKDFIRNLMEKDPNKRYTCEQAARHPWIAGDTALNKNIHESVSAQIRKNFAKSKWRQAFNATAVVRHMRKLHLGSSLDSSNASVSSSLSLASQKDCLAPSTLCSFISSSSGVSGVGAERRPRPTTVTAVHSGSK
Chain of Calcium/calmodulin-dependent protein kinase type II subunit alpha (Homo sapiens) (Q9UQM7 whole entry): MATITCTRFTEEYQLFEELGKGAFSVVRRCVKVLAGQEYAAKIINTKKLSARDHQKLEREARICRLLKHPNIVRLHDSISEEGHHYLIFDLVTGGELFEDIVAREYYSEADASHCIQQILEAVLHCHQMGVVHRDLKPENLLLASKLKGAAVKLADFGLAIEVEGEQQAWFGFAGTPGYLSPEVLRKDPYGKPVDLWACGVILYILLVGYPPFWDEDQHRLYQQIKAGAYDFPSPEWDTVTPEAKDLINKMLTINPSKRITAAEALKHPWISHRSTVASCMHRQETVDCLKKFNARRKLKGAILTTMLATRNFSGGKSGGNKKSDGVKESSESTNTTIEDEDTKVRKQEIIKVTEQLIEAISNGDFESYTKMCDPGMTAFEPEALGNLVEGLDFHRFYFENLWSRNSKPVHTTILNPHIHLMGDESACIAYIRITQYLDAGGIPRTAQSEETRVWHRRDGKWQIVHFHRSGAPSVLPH
Chain of 5'-AMP-activated protein kinase catalytic subunit alpha-2 (Homo sapiens) (P54646 whole entry, looked up): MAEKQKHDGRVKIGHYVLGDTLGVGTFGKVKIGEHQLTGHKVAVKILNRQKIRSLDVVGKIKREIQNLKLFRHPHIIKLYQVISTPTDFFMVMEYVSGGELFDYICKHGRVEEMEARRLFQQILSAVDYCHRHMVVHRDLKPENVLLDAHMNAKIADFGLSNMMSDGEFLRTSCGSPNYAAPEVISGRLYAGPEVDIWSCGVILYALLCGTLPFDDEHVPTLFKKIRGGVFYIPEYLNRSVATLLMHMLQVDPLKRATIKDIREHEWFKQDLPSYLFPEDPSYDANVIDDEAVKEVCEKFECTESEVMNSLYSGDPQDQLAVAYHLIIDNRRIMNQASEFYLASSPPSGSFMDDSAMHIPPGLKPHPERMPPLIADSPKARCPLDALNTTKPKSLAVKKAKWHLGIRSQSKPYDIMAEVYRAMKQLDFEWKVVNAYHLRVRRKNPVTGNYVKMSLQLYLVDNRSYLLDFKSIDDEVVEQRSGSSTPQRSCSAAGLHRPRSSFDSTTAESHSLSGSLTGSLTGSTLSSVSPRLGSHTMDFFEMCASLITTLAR

Compound | inhibition [1] [%] | inhibition [2] [%] | inhibition [3] [%] | inhibition [4] [%] | inhibition [5] [%] | inhibition [6] [%] | inhibition [7] [%] | inhibition [8] [%] | inhibition [9] [%] | inhibition [10] [%] | inhibition [11] [%] | inhibition [12] [%] | inhibition [13] [%] | inhibition [14] [%] | inhibition [15] [%] | inhibition [16] [%] | inhibition [17] [%] | inhibition [18] [%] | inhibition [19] [%] | inhibition [20] [%]
COc1cc2ncn(-c3cc(OCc4ccccc4C(F)(F)F)c(C(N)=O)s3)c2cc1OC | 6.24 | 21.7 | 65.5 | 6.7 | 41.1 | 14.8 | 52.4 | -0.86 | -1.9 | 2.39 | -0.1 | 3.23 | 7.03 | -2.38 | -1.47 | 2.54 | 3.46 | 3.3 | 5.56 | 4.32
CCn1c(-c2nonc2N)nc2cncc(C(=O)N3CCNCC3)c21 | 3.25 | -0.04 | 2.51 | 2.38 | -2.27 | -0.27 | 2.15 | 0.79 | 2.87 | 4.62 | 4.17 | 4.29 | 6.57 | -0.66 | 1.55 | 6.55 | 13.8 | 2.96 | 5.6 | 8.7
O=C(Nc1n[nH]c2nc(-c3ccco3)c(Br)cc12)C1CC1 | 5.5 | -2.45 | 4.11 | 3 | 12.9 | 3.32 | 11.5 | 0.93 | 1.36 | 4.38 | 2.92 | 3.12 | 4.6 | 1.47 | 2.02 | 3.44 | 4.35 | 2.64 | 2.71 | 3.14
CCCN1CCC(Oc2cc(Nc3nc(Nc4cccc(F)c4C(N)=O)c4cc[nH]c4n3)c(OC)cc2Cl)CC1 | 6.28 | 7.21 | 9.7 | 0.4 | -0.28 | -0.51 | 0.24 | 3.19 | 23.1 | 0.13 | 4.06 | 3.15 | 16.5 | 9.59 | 31.1 | 1.9 | 3.67 | 1.65 | 33.6 | 0.88
COc1ccc2cc(-c3c(-c4ccncc4)nc(-c4ccc([S+](C)[O-])cc4)n3C)ccc2c1 (stereo not given) | 3.34 | 1.01 | 2.13 | 1.67 | 3.16 | 1.67 | 0.66 | -0.09 | 0.68 | 3.34 | 3.37 | 2.81 | 3.06 | 0.45 | 1.25 | 3.28 | 4.03 | 2.27 | 2.52 | 3.27
COc1ccc(-c2nn3ncccc3c2-c2ccnc(Nc3ccc(Cl)c(C(F)(F)F)c3)n2)cc1 | -8.45 | -1.07 | -2.34 | 1.4 | 1.98 | 2.7 | 4.49 | -0.51 | -1.4 | 1.97 | 0.35 | 0.24 | -0.01 | -1.57 | -4.24 | -0.59 | -3.23 | 1.35 | 2.73 | 1.96
Cc1cccc(-c2n[nH]cc2-c2ccc3ncccc3n2)n1 | 1.54 | 0.78 | 4.74 | 0.22 | 1.97 | 2.17 | 2.14 | 0.56 | 1.08 | -1.03 | -0.05 | 0.08 | 2.08 | 1.14 | 2.81 | 2.24 | 1.66 | -0.67 | -0.16 | 0.65
